This note sets out measurements from PubChem BioAssay AID1851 (National Center for Advancing Translational Sciences (NCATS), 2009).

The structures appear in SMILES notation. Several values for one entry are separate records, joined by “and”; a condition that tells them apart may be missing. Equal values may be shown once. Hit rate of the full screen: of about 16,000 compounds, about 5,700 (36%) were called active. Inconclusive results (about 24%) are left out. This is one part of the list. A number with no mark means an inactive call. Calls come from the whole dose curve; as a rule, active = well fitted curve in the direction sought with a large enough effect; inconclusive = small, poorly fitted or top-dose-only effect, or effect the other way; inactive = no such curve, though single readings can be large or run the other way.
% is set by controls: 0 for no effect and ±100 for the full control effect.

The experiment deals with Cytochrome P450 1A2 (Homo sapiens) (UniProt P05177). Briefly: Cytochrome panel assay with activity outcomes. The settings on record: recombinant CYP, pro-luciferin dealkylation, luminescence, p450-cyp1a2; series mostly up to 57.1 µM.
Cytochrome P450 1A2 (Homo sapiens), sequence (P05177 whole entry, looked up): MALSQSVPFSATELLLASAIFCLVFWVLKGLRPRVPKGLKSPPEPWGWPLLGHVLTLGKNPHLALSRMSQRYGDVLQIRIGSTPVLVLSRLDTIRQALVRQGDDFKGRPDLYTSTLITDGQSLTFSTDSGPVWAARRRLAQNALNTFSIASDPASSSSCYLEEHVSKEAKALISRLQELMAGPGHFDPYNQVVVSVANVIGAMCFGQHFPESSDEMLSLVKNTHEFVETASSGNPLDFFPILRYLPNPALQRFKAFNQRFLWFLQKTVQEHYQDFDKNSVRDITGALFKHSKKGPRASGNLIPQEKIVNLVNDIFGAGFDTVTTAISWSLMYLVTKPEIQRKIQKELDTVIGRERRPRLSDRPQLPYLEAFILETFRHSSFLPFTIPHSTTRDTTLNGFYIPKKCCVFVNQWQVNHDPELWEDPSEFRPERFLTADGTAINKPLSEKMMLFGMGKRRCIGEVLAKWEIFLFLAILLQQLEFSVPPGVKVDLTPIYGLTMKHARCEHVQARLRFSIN
Take `Cc1ccccc1-n1nc2c(c1NC(=O)c1c(-c3ccccc3Cl)noc1C)CSC2`: the AC50 (usually the midpoint of the concentration-response curve, whichever way the signal moves) was “inactive”.
The same measure, in the same setting: the entry for `C[N+](C)(C)CCOC(=O)CCC(=O)OCC[N+](C)(C)C` is “inactive”; for `Cc1ccc(C(=O)N/N=C/c2ccc(S(=O)(=O)O)o2)c(Cl)c1` it is “inactive”; for `CCn1c(CCNC(=O)c2ccc(Cl)cc2Cl)n[nH]c1=S` it is “inactive”.
Consider `CCN(CC)S(=O)(=O)c1ccc(OC)c(NC(=O)c2cc([N+](=O)[O-])ccc2Cl)c1`, for which the AC50 result was “inactive”.
On to `Nc1cc(-c2nn[nH]n2)ccc1F`, for which the AC50 result is “inactive”.
Still for that read-out and setting: the entry for `CCN(CC)C(=O)CSc1nnc(C2CCCCC2)o1` is “inactive”; for `Clc1ccc(-c2cc3ccccc3[nH]2)cc1` it is 0.501 µM (active); for `Clc1ccc(-c2nnc(CCc3ccccc3)o2)c(Cl)c1` it is 0.708 µM (active).
The same measure, in the same setting: the entry for `Cc1cccc(NC2=NC(=S)N(c3ccc(C(=O)O)cc3)C23CCCCC3)c1` is “inactive”; for `CC1=c2c(oc3cc(O)c(Nc4c(C)cc(O)cc4O)c(C)c23)=CC(=O)C1=Nc1c(C)cc(O)cc1O` it is 3.16 µM (active); for `Cc1nc2cnc(Oc3ccccc3)nc2n(C)c1=O` it is 12.6 µM (active).
Still for that read-out and setting: then `N#Cc1ccc(-c2ccc(F)cc2)nc1Oc1ccc(Cl)c(Cl)c1`, with 1 µM (active).
Take `Cc1ccc(OCC(=O)N2CCN(c3ccc([N+](=O)[O-])c(N4CCOCC4)c3)CC2)cc1`: the AC50 entry was “inactive”.
Same read-out and setting: the entry for `CC1(C)CC(=O)C(C=NCCN2CCN(C(=S)Nc3ccc(F)cc3)CC2)=C(O)C1` is “inactive”; for `Cc1cccc(C(=O)c2ccccc2C(=O)O)c1O` it is “inactive”.
On to `Cc1ccc2nc(-c3cccnc3)oc2c1`, for which the AC50 is 5.01 µM (active).
Regarding `CCOC(=O)/C(=C/Nc1ccccc1)[N+](=O)[O-]`, the AC50 is 2.82 µM (active).
On to `Cc1ccc(NC(=O)CC2CS(=O)(=O)CC2CC(=O)Nc2ccc(C)c(C)c2)cc1C` (configuration not stated), for which the AC50 result is “inactive”.
Consider `CC(C)(C)c1ccc(S(=O)(=O)/C=C\C#N)cc1`, for which the AC50 is 1.58 µM (active).
For the molecule `O=C(c1csnn1)N1CCC2(CCN(Cc3ccccc3)CC2)CC1`, the AC50 result is “inactive”.
`Cn1c(SCC(=O)NC2CC2)nnc1-c1cccc(NC(=O)c2ccccc2F)c1`: the AC50 result is “inactive”.
On to `O=C(O)Cc1cccnc1`, for which the activity, negative = inhibition is -13.8% [at 11.4 µM].
For `COc1ccccc1/C=C/C=N/N1CCN(Cc2cccc3ccccc23)CC1`, the AC50 is 7.08 µM (active).
In the case of `Cc1ccc(S(=O)(=O)NCC2CCC(C(=O)O)CC2)cc1` (configuration not stated), the AC50 result was “inactive”.
For the molecule `Cn1c(=O)n(C)c2cc([N+](=O)[O-])c(N3CCN(C(=O)c4ccccc4Cl)CC3)cc21`, the AC50 entry was “inactive”.
For the molecule `ON(CCc1ccncc1)Cc1ccccc1`, the AC50 was 1 µM (active).
For `CCN(CC)c1ccc2cc(C(C)=O)c(=O)oc2c1`, the AC50 is 0.891 µM (active).
On the same count and under the same terms, then `Cc1noc(NS(=O)(=O)c2ccc(NC(=O)c3ccc(Br)o3)cc2)c1C`, with “inactive”.
Still for that read-out and setting: the entry for `CC1=CC(C)(C)NC(=S)N1c1cccc(C)c1` is “inactive”.
As for `COc1ccc2oc(=O)c(C(=O)Oc3ccc(NC(C)=O)cc3)cc2c1`, the AC50 result is “inactive”.
On the same count and under the same terms, then `CN1CCN(c2ccnc(-c3cccc(NS(C)(=O)=O)c3)n2)CC1`, with 12.6 µM (active); and `COc1ccc(N2C(=O)NC(NC(=O)c3ccncc3)(C(F)(F)F)C2=O)cc1` (configuration not stated), with “inactive”.
On to `CC1(C)OC(=O)C(=CNc2cccc(O)c2)C(=O)O1`, for which the AC50 is 12.6 µM (active).
Take `NCc1ccccc1CC(=O)N[C@@H]1C(=O)N2C(C(=O)O)=C(CSc3nnnn3CC(=O)O)CS[C@@H]12`: the AC50 result is “inactive”.
Consider `CCOC(=O)c1c(NC(=O)Nc2ccccc2)sc(C)c1C`, for which the concentration at half-maximal activity (AC50) is 3.55 µM (active).
Same read-out and setting: the entry for `O=C(c1ccncc1)N1CCC2(CC1)CN(Cc1cc(C(F)(F)F)cc(C(F)(F)F)c1)C2` is “inactive”.
Turning to `COc1ccc(C(=O)Nc2cc(OC)cc(OC)c2)cc1`, the AC50 was 12.6 µM (active).
For `C=CCSc1nn2c(=O)c3ccccc3nc2s1`, the AC50 was 1 µM (active).
Take `C[C@H]1NC(=O)NC1=O`: the AC50 entry was “inactive”.
The same measure, in the same setting: then `CSc1n[nH]c(-c2sccc2OCc2ccc(C)cc2)n1`, with 1.41 µM (active); and `CC(=O)N/N=C/c1cc([N+](=O)[O-])ccc1OCCOc1ccccc1`, with “inactive”; and `O=C1c2ccccc2NC(c2ccc(F)cc2)N1Cc1ccco1` (configuration not stated), with 25.1 µM (active).
For the molecule `O=C1C2CCCN2c2ccc(S(=O)(=O)N3CCOCC3)cc2N1Cc1cccc(C(F)(F)F)c1` (configuration not stated), the AC50 result is “inactive”.
`CCN1C(=O)[C@H]2[C@H]3[C@H](O)[C@H](O)C/C(=N/O[C@@H]4O[C@@H](COC(C)=O)[C@@H](OC(C)=O)[C@@H](OC(C)=O)[C@H]4OC(C)=O)[C@H]3CC[C@@H]2C1=O`: the activity, negative = inhibition is -5.44% [at 11.4 µM].
On to `COCCNC(=O)CCCCCn1c(=S)[nH]c2ccccc2c1=O`, for which the half-maximal activity concentration (AC50) was 14.1 µM (active).
Same read-out and setting: then `O=C(NC(=S)Nc1ccc(Br)cn1)c1cncc(Br)c1`, with 0.282 µM (active).
For the molecule `COC(=O)c1c(C)nc2ccccc2c1C(=O)O`, the AC50 entry is “inactive”.
Regarding `NS(=O)(=O)c1ccc(NS(=O)(=O)c2ccc(NC(=O)c3ccc(-c4ccccc4)cc3)cc2)cc1`, the AC50 result was “inactive”.
On to `CN(C)CC/C=C1\c2ccccc2Sc2ccc(Cl)cc21`, for which the AC50 is 1.58 µM (active).
The same measure, in the same setting: then `CN(C)/N=N\c1nc[nH]c1C(N)=O`, with “inactive”; and `COc1ccc(C2C(C(=O)c3ccco3)=C(O)C(=O)N2Cc2cccnc2)cc1OC` (configuration not stated), with “inactive”.
On to `Cc1ccc(C2C3=C(CCCC3=O)Nc3nc(SCC(=O)NCc4ccco4)[nH]c(=O)c32)cc1` (configuration not stated), for which the AC50 result was “inactive”.
The same measure, in the same setting: the figure for `CNc1csc(C)c(C)c1=O` is 10 µM (active).
As to `O=C(c1cccc(F)c1)N1CCC2(CCN(Cc3cc(C(F)(F)F)cc(C(F)(F)F)c3)CC2)CC1`, the AC50 result was “inactive”.
The same measure, in the same setting: the entry for `CC[N+](CC)(CC(=O)Nc1c(C)cccc1C)Cc1ccccc1` is “inactive”; for `CCOc1c(OC(C)=O)ccc(/C=C/c2ccc3cccc(OC(C)=O)c3n2)c1[N+](=O)[O-]` it is 4.47 µM (active); for `CC(=O)N[C@@H](c1ccccc1)[C@]1(C)C[C@H]1[C@@H](C)C(=O)Nc1ccc2ccccc2c1` it is 12.6 µM (active).
For `COc1cccc(Nc2ncc3nc(-c4ccccc4)c(=O)n(C)c3n2)c1`, the AC50 was 3.16 µM (active).
In the case of `Cc1ccc(NC(=O)c2cc(Cl)nc3ccccc23)cc1`, the AC50 is 2 µM (active).
Regarding `CN1CCN(c2ncc3nc(-c4cccc(C#N)c4)c(=O)n(Cc4ccc(F)cc4)c3n2)CC1`, the AC50 result was “inactive”.
Regarding `Nc1ccccc1C(=O)/C=C\c1ccc2c(c1)OCO2`, the activity, negative = inhibition was -4.77% [at 11.4 µM].
Regarding `CCc1cccc(N(C)C(N)=Nc2cccc3ccccc23)c1`, the AC50 result is “inactive”.
Still for that read-out and setting: then `CCN(CC)CCOC(=O)c1cc(Cl)c(N)cc1OC`, with 12.6 µM (active).
Take `Cc1ccc2occ(/C=C/C(=O)O)c(=O)c2c1`: the AC50 entry was “inactive”.
On the same count and under the same terms, the figure for `FC(F)(F)c1ccccc1-c1nccc(NCc2ccccc2)n1` is 12.6 µM (active).
Take `Cc1cccc(CNc2ncnc3ccc(-c4ccc(C(=O)N(C)C)cc4)cc23)c1`: the AC50 is 15.8 µM (active).
Still for that read-out and setting: then `CS(=O)(=O)N1CCC2(CCN(C(=O)Nc3cccc(F)c3)CC2)CC1`, with “inactive”.
On to `CCn1ccnc1C[C@@H]1COc2ccccc2O1`, for which the AC50 was 15.8 µM (active).
`C1CCc2nnnn2CC1`: the AC50 entry was “inactive”.
For the molecule `C[C@H](NC(=O)/C(C#N)=C/c1ccc(O)c(O)c1)c1ccccc1`, the AC50 was 15.8 µM (active).
Consider `CCC(=O)Nc1ccc(C(=O)OCC(=O)c2ccc(C)c([N+](=O)[O-])c2)cc1`, for which the AC50 result is “inactive”.
Turning to `CN(C)c1nc(N)c(C(=O)N=C(N)N)nc1Cl`, the half-maximal activity concentration (AC50) is 1 µM (active).
As to `COc1cc(/C=C(\C#N)C(=O)NCC2CCCO2)c([N+](=O)[O-])cc1OC` (configuration not stated), the AC50 was 4.47 µM (active).
Still for that read-out and setting: the entry for `Cc1ccc(NC(=O)C2CCN(S(=O)(=O)c3c(C)n[nH]c3C)CC2)nc1` is “inactive”; for `O=C(COc1ccc(-c2ccccc2)cc1)N/N=C/c1ccccc1Br` it is 5.01 µM (active).
Turning to `CC(=O)Nc1ccc(S(=O)(=O)N=S(C)C)cc1`, the AC50 entry is “inactive”.
As to `COc1cccc(NC(=O)Cc2c(C(=O)O)[nH]c3ccccc23)c1`, the AC50 entry was “inactive”.
On to `NC(=O)CSc1nc2sc(-c3ccccc3)cc2c(=O)n1N`, for which the AC50 is 5.01 µM (active).
With `CN(C)Cc1ccccc1-c1nc(N(C)C)c2ccccc2n1`, the AC50 is 1.26 µM (active).
In the case of `Nc1ccc2c3c(cccc13)C(=O)NC2=O`, the half-maximal activity concentration (AC50) is 1 µM (active).
Regarding `C=CCN1CCN(c2nc3ccccc3nc2C#N)CC1`, the AC50 was 0.1 µM (active).
As to `CCOC(=O)c1sc2nc3c(cc2c1N)COC(C)(CC)C3` (configuration not stated), the AC50 was 25.1 µM (active).
`N/C(=N\O)c1cn([C@@H]2O[C@@H](CO)[C@H](O)[C@@H]2O)c2ncnc(NO)c12`: the activity, negative = inhibition is -18.7% [at 2.29 µM].
On to `COc1ccc(O[C@H]2C=C[C@@H](c3ccccc3)O[C@@H]2CO/N=C\[C@@H](C)[C@H](OCc2ccccc2)C(C)C)cc1`, for which the activity, negative = inhibition was -3.11% [at 11.4 µM].
Turning to `CCOC(=O)N/N=C(/C)c1ccc([N+](=O)[O-])o1`, the concentration at half-maximal activity (AC50) is 12.6 µM (active).
On to `CCN1C(=O)C=CC1=O`, for which the AC50 entry is “inactive”.
With `Nc1ccc(N=Nc2ccc(-c3ccc(O)cc3)cc2)c2ccc(S(=O)(=O)O)cc12`, the activity, negative = inhibition is -17.8% [at 2.29 µM].
With `COCCNc1cc(-c2ccccc2C)ncn1`, the AC50 was 15.8 µM (active).
Still for that read-out and setting: then `c1nc(N2CCNCC2)c2cc(-c3ccc4c(c3)OCO4)ccc2n1`, with 2 µM (active); and `COc1ccc2c(C=Nc3c(C)n(C)n(-c4ccccc4)c3=O)c(O)n(Cc3ccco3)c(=O)c2c1`, with “inactive”; and `NNCCc1ccccc1`, with 3.16 µM (active) and 1 µM (active).
On to `CCc1nnc(NC(=O)CSc2ncnc3c2cnn3-c2ccc(OC)cc2)s1`, for which the AC50 entry was “inactive”.
On to `O=C(NNS(=O)(=O)c1ccccc1)c1cccnc1`, for which the activity, negative = inhibition was 2.15% [at 2.29 µM].
With `COc1ccc(NC(=O)CCNS(=O)(=O)c2ccc3c(c2)CCC(=O)N3)cc1`, the AC50 entry was “inactive”.
For `CCc1cc2c(nc1CC)CCN(CC/C(C)=N/OC[C@H]1O[C@H](c3ccccc3)C=C[C@@H]1Oc1ccc(OC)cc1)C2`, the activity, negative = inhibition was 0.11% [at 11.4 µM].
For the molecule `CCNCCCNCCCNCCCNCC`, the AC50 result was “inactive”.
